Measurements as given in the supplement of paper PMC11732987, “Enantioselective OTUD7B fragment discovery through chemoproteomics screening and high-throughput optimisation” (Communications Chemistry, 2025).

Columns and labels:
Assay in all cases: log2 ratio of Biotin-Ahx-Ub-VS probe labelling (fragment/DMSO); higher = less target engagement (more negative = stronger competition), active = hit call of the paper (q ≤ 0.05, log2 ratio ≤ -1)
Details in all cases: compound concentration: 200 uM; treatment time: 3 h
[1] = biological target: T1, USP42 (UniProt Q9H9J4)
T1 sequence (whole entry): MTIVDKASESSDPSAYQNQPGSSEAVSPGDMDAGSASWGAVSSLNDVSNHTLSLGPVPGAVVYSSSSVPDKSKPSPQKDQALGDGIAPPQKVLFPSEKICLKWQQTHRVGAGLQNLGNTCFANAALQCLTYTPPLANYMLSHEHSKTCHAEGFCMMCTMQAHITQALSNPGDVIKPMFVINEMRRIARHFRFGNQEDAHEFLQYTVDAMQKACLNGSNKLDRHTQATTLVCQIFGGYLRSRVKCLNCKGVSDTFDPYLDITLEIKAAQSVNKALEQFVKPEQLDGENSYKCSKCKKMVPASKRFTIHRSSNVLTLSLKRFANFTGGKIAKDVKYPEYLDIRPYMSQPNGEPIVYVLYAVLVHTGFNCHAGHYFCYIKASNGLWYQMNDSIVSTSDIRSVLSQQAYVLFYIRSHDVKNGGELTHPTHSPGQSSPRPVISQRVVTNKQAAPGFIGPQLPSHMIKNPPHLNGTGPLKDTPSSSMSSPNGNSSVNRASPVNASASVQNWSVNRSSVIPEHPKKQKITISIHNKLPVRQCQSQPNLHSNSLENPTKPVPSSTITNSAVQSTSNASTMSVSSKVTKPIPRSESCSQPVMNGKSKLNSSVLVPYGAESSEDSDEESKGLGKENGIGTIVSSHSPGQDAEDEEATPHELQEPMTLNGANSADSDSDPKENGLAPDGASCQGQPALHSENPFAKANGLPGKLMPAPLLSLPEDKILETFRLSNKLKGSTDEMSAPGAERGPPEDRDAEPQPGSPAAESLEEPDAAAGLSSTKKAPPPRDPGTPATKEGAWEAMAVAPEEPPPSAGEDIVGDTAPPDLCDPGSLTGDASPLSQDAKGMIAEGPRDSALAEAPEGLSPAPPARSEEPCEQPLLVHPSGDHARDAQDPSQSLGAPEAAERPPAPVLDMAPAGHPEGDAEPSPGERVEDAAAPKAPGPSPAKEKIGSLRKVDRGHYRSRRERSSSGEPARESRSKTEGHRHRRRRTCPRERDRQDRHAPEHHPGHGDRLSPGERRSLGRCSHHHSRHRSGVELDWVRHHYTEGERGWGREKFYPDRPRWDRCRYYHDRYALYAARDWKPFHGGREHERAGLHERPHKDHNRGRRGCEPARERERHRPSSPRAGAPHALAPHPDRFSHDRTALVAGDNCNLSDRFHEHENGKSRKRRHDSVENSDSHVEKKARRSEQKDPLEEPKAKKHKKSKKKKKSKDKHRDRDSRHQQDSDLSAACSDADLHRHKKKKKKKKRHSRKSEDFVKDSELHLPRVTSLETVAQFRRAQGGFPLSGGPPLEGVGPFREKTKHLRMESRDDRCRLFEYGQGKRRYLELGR
In short: (§1)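 HEK293T lysate (495 µg per sample, in Tris/CHAPS/IGEPAL buffer with protease inhibitors) was exposed in triplicate for 3 h to fragment at 200 µM or to vehicle, then to Biotin-Ahx-Ub-VS at 0.5 µM final for 1 h. Labelled DUBs were enriched on NeutrAvidin, digested with LysC and trypsin, and analysed by diaPASEF LC-MS/MS. Spectronaut label-free quantities were normalised to the global median, and values are average log2 ratios of fragment over vehicle from an unpaired t-test. Only proteins with ≥2 unique peptides were used.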

[2] = biological target: USP46 (UniProt P62068)
In short: as §1

[3] = biological target: T2, USP47 (UniProt Q96K76)
T2 sequence (whole entry): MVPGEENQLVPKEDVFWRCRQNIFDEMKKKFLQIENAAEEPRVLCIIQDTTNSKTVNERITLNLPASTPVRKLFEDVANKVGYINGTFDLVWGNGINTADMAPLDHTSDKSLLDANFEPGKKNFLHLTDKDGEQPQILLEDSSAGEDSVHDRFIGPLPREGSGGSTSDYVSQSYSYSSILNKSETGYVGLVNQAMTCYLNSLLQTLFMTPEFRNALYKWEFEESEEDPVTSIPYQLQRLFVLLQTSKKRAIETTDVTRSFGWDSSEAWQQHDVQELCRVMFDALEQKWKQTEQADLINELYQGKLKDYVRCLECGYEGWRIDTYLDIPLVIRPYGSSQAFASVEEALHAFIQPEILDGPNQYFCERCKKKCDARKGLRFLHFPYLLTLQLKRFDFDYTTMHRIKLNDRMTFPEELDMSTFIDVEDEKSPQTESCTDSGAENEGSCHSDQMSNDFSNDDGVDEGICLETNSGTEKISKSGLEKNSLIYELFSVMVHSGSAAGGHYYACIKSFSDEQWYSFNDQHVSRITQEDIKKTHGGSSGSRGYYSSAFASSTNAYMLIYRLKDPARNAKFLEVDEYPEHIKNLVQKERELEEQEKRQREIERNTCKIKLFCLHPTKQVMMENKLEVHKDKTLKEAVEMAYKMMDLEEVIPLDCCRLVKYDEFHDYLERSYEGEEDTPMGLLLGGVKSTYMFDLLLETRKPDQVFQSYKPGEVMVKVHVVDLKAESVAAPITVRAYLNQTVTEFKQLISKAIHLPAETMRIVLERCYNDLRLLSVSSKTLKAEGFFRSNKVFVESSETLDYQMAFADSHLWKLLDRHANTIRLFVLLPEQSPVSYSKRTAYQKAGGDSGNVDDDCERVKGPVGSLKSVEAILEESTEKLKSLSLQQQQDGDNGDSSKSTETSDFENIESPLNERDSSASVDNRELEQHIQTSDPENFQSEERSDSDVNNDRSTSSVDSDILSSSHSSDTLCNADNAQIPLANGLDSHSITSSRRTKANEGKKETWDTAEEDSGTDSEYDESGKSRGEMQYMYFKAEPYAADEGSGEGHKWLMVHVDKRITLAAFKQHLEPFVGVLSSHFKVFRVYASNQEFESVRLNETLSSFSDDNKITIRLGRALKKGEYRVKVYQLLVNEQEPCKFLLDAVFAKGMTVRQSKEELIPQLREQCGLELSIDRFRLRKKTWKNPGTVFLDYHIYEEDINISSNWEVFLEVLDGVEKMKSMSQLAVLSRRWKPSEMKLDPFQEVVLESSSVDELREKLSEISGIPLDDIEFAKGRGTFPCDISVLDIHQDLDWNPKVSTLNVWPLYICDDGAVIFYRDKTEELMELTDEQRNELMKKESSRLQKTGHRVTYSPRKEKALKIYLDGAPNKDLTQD
In short: as §1

[4] = biological target: T3, USP48 (UniProt Q86UV5)
T3 sequence (whole entry): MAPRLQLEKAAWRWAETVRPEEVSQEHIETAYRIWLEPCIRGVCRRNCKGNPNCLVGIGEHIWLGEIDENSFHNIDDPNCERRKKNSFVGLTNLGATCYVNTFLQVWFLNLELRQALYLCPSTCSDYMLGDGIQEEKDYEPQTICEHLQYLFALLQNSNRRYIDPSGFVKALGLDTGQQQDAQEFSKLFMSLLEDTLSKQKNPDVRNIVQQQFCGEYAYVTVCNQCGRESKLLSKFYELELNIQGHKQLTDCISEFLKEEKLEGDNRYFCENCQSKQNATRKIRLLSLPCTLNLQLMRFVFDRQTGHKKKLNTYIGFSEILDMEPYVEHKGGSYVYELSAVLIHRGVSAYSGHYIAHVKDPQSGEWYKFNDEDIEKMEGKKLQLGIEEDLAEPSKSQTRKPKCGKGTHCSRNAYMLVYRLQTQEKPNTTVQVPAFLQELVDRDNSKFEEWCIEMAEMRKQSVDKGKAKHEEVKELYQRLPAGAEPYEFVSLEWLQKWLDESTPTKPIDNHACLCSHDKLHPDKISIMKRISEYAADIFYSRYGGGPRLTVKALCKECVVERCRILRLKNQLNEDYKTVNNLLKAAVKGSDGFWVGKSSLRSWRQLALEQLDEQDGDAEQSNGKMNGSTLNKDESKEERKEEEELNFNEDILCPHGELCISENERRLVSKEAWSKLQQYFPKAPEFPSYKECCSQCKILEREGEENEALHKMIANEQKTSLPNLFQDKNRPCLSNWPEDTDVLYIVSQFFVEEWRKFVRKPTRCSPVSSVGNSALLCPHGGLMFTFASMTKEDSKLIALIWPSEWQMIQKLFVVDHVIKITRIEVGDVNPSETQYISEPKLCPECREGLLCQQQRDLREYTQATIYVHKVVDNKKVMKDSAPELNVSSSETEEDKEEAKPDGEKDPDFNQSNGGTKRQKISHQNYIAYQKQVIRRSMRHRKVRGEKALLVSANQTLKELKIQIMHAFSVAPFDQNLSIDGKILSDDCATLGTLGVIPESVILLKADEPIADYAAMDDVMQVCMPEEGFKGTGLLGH
In short: as §1

[5] = biological target: T4, USP5 (UniProt P45974)
T4 sequence (whole entry): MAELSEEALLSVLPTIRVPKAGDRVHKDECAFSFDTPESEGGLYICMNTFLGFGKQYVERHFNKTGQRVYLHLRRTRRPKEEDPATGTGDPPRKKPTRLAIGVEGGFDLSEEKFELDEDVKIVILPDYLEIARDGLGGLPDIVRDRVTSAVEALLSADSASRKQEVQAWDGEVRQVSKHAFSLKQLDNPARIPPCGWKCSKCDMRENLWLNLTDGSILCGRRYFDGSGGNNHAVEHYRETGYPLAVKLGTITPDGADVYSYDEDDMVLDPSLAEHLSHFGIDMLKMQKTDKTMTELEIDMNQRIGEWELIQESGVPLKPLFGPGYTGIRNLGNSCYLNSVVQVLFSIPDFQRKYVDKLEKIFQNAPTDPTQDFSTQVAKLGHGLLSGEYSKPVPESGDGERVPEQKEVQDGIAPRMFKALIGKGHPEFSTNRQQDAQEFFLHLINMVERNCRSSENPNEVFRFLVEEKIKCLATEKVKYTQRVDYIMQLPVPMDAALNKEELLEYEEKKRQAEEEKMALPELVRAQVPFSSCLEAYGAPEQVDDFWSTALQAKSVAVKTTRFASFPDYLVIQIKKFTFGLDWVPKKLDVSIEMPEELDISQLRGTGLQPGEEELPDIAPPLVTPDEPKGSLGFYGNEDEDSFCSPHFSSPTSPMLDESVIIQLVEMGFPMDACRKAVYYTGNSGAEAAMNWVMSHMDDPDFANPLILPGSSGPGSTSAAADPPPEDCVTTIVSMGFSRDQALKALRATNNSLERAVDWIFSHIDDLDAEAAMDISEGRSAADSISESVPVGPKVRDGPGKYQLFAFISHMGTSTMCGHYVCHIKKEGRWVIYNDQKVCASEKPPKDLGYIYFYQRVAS
In short: as §1

[6] = biological target: USP54 (UniProt Q70EL1)
In short: as §1

[7] = biological target: USP7 (UniProt Q93009)
In short: as §1

[8] = biological target: T5, USP8 (UniProt P40818)
T5 sequence (whole entry): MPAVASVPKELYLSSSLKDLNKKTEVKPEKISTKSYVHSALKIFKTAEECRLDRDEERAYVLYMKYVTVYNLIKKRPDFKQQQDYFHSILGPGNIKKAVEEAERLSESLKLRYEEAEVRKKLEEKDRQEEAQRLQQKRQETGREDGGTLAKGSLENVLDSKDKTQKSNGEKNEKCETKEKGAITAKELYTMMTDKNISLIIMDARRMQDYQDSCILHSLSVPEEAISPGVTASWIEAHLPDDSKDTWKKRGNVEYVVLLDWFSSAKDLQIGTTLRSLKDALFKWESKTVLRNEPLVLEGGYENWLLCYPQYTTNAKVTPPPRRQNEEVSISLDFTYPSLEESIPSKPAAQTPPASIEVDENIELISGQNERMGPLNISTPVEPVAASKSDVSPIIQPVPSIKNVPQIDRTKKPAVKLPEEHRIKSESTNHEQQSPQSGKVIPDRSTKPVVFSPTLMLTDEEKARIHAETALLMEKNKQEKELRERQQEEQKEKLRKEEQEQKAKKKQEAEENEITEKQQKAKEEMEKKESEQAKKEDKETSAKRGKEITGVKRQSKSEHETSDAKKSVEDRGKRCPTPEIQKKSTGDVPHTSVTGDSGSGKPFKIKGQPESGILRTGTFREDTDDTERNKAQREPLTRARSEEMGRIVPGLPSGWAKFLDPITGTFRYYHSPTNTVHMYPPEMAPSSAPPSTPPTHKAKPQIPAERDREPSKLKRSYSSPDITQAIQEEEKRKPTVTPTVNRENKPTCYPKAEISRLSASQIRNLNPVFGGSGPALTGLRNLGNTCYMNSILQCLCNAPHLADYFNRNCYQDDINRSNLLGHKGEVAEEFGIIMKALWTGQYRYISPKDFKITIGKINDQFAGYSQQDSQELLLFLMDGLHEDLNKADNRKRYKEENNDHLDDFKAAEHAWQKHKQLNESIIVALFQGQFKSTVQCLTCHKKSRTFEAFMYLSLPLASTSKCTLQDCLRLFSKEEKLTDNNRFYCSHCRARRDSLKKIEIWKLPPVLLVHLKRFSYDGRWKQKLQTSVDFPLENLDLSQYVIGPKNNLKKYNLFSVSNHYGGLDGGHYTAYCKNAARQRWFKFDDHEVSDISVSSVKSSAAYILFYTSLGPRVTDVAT
In short: as §1

Measured: log2 ratio of Biotin-Ahx-Ub-VS probe labelling

Sequence of USP54 (Q70EL1 whole entry): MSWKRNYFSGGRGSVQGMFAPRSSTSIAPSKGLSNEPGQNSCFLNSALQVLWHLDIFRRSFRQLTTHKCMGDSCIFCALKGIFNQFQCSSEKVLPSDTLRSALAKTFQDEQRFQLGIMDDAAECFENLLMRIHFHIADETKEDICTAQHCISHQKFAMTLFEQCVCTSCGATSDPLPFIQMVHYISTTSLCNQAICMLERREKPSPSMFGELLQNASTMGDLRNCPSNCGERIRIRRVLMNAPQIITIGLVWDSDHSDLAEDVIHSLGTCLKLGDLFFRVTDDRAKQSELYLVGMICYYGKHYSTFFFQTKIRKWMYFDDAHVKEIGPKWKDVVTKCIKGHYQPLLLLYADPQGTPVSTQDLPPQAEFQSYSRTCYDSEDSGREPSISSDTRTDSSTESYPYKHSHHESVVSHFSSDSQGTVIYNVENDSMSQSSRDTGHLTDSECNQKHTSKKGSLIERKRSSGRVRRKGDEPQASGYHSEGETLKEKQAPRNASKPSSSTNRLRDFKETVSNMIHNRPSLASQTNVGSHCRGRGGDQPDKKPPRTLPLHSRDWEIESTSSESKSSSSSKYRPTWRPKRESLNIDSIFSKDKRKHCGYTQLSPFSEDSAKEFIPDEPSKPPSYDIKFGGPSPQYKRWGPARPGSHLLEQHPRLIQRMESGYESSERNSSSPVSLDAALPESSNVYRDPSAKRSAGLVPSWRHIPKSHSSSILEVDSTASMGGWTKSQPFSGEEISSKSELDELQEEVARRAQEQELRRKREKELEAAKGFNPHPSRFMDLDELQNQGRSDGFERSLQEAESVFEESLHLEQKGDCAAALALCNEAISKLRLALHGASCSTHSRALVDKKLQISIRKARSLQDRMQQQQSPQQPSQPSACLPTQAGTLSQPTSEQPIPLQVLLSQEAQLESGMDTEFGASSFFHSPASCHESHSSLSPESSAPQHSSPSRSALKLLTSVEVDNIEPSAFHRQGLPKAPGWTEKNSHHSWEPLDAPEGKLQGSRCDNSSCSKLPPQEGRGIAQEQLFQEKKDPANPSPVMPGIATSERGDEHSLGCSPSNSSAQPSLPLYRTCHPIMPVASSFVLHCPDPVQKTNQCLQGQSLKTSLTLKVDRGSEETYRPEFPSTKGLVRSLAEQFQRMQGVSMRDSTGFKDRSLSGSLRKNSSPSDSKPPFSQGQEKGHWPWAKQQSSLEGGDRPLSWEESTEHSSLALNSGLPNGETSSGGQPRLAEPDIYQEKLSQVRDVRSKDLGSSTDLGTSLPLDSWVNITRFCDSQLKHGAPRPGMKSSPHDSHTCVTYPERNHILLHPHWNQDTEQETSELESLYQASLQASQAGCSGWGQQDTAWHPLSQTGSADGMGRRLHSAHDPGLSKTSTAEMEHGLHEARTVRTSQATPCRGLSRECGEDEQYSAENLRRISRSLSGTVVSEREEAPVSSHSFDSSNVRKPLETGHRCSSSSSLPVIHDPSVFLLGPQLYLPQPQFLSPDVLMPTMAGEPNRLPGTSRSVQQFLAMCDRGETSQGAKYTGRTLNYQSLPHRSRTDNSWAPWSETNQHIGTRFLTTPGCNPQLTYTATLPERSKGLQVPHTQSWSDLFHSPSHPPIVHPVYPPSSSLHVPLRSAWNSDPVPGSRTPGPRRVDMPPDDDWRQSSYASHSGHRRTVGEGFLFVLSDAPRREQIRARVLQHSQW
Sequence of USP7 (Q93009 whole entry, looked up): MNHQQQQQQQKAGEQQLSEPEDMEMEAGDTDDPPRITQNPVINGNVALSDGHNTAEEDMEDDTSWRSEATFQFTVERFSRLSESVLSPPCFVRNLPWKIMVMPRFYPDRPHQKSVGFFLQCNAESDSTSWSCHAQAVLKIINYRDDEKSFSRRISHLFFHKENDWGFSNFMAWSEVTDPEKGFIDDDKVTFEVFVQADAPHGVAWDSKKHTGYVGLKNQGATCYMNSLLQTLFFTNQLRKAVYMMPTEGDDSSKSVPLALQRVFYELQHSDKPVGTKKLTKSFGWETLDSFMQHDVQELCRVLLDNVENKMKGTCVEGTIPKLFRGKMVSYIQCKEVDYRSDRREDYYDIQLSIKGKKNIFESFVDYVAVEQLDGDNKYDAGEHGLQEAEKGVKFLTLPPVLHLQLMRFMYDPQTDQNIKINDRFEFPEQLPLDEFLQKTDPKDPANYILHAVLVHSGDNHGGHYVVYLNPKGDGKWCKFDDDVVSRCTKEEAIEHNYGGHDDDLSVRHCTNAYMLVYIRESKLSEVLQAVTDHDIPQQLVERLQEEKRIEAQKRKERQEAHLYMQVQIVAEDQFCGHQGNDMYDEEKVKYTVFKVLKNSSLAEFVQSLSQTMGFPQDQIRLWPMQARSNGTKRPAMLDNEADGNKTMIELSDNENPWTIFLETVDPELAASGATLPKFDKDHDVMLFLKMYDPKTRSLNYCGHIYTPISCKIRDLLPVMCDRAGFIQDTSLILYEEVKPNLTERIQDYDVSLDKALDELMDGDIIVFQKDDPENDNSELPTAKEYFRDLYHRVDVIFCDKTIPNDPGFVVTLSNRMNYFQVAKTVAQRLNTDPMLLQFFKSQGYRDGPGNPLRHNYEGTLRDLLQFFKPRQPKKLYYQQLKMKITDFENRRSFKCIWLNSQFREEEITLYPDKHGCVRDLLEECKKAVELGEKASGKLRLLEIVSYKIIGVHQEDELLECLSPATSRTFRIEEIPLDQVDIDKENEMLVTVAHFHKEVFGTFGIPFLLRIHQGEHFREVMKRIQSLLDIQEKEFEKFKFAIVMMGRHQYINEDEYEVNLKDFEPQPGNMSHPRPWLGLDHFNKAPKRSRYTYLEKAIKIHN
Sequence of USP46 (P62068 whole entry): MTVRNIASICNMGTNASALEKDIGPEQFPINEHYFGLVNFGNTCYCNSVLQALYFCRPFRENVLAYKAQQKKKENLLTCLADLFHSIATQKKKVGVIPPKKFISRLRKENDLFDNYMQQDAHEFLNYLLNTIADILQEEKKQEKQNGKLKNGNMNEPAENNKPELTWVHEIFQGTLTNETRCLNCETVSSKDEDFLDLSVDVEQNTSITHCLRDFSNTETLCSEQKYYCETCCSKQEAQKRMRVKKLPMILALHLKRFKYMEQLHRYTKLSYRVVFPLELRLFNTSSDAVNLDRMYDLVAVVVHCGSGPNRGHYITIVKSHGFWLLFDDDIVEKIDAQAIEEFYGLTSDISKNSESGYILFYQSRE

O=C(CCl)NC1CCCCNC1=O (stereo not drawn)
inactive: [1] 0.0716 | [2] -0.113 | [3] -0.161 | [4] -0.154 | [5] -0.327 | [6] 0.114 | [7] -0.264 | [8] -0.134
